# Screen size: about 5,500 compounds; about 2,000 (36%) were called active. Not shown: some 18% with an inconclusive outcome. The list shows a part of the results. Unmarked numbers belong to inactive results. Cut-off read from the data, not from the text of the source: active = normalized growth mostly below about 0.91 (no sharp cut-off); inconclusive = no clear call, values can overlap the other calls; inactive = mostly above about 0.92.
# Test: chemical genetic growth profiling, strain panel (AID 1159580);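 note: tested at 20 µM; growth read once vehicle control cultures reached saturation at 30 °C; 1 = growth at the plate median or of vehicle wells; lower values mean less growth of the strain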
# Settings: growth OD
smiles,measurement,setting,value
CCc1ccc2c(O)c3c(cc2c1C(=O)OC)C(=O)c1c(O)ccc(O)c1C3=O,normalized growth,"S. cerevisiae deletion strains, locus YJR066W, strain TOR1, stronger effect = lower value",0.895
same,normalized growth,"S. cerevisiae deletion strains, locus YJR075W, strain HOC1, stronger effect = lower value",0.981
same,normalized growth,"S. cerevisiae deletion strains, locus YKL068W, stronger effect = lower value",0.99
same,normalized growth,"S. cerevisiae deletion strains, locus YKL085W, strain MDH1 (second series), stronger effect = lower value",1.05
same,normalized growth,"S. cerevisiae deletion strains, locus YKL085W, strain MDH1, stronger effect = lower value",1.05
same,normalized growth,"S. cerevisiae deletion strains, locus YKL160W, strain elf1, stronger effect = lower value",0.996
same,normalized growth,"S. cerevisiae deletion strains, locus YKR001C, strain vps1, stronger effect = lower value",0.99
same,normalized growth,"S. cerevisiae deletion strains, locus YKR026C, strain gcn3, stronger effect = lower value",0.979
same,normalized growth,"S. cerevisiae deletion strains, locus YKR091W, strain srl3, stronger effect = lower value",0.995
same,normalized growth,"S. cerevisiae deletion strains, locus YLL001W, strain dnm1, stronger effect = lower value",0.973
same,normalized growth,"S. cerevisiae deletion strains, locus YLL026W, stronger effect = lower value",0.983
same,normalized growth,"S. cerevisiae deletion strains, locus YLL041C, strain sdh2, stronger effect = lower value",0.999
same,normalized growth,"S. cerevisiae deletion strains, locus YLR027C, strain aat2, stronger effect = lower value",0.994
same,normalized growth,"S. cerevisiae deletion strains, locus YLR039C, strain RIC1, stronger effect = lower value",0.961
same,normalized growth,"S. cerevisiae deletion strains, locus YLR058C, strain SHM2, stronger effect = lower value",0.956
same,normalized growth,"S. cerevisiae deletion strains, locus YLR102C, strain apc9, stronger effect = lower value",0.999
same,normalized growth,"S. cerevisiae deletion strains, locus YLR113W, strain HOG1, stronger effect = lower value",0.988
same,normalized growth,"S. cerevisiae deletion strains, locus YLR221C, strain rsa3, stronger effect = lower value",0.969
same,normalized growth,"S. cerevisiae deletion strains, locus YLR258W, strain gsy2, stronger effect = lower value",0.989
same,normalized growth,"S. cerevisiae deletion strains, locus YLR262C, strain YPT6 (second series), stronger effect = lower value",0.956
same,normalized growth,"S. cerevisiae deletion strains, locus YLR262C, strain YPT6, stronger effect = lower value",0.95
same,normalized growth,"S. cerevisiae deletion strains, locus YLR268W, strain sec22, stronger effect = lower value",0.98
same,normalized growth,"S. cerevisiae deletion strains, locus YLR320W, strain mms22, stronger effect = lower value",0.98
same,normalized growth,"S. cerevisiae deletion strains, locus YLR330W, strain CHS5, stronger effect = lower value",1
same,normalized growth,"S. cerevisiae deletion strains, locus YLR342W, strain FKS1 (second series), stronger effect = lower value",0.977
same,normalized growth,"S. cerevisiae deletion strains, locus YLR342W, strain FKS1, stronger effect = lower value",0.968
same,normalized growth,"S. cerevisiae deletion strains, locus YLR357W, strain rsc2, stronger effect = lower value",0.878
same,normalized growth,"S. cerevisiae deletion strains, locus YLR370C, strain arc18, stronger effect = lower value",0.949
same,normalized growth,"S. cerevisiae deletion strains, locus YLR371W, strain rom2, stronger effect = lower value",0.995
same,normalized growth,"S. cerevisiae deletion strains, locus YLR384C, strain iki3, stronger effect = lower value",1
same,normalized growth,"S. cerevisiae deletion strains, locus YLR418C, strain cdc73, stronger effect = lower value",0.932
same,normalized growth,"S. cerevisiae deletion strains, locus YML016C, strain PPZ1, stronger effect = lower value",0.983
same,normalized growth,"S. cerevisiae deletion strains, locus YML032C, strain rad52, stronger effect = lower value",0.932
same,normalized growth,"S. cerevisiae deletion strains, locus YML120C, strain ndi1, stronger effect = lower value",0.999
same,normalized growth,"S. cerevisiae deletion strains, locus YML124C, strain tub3, stronger effect = lower value",0.998
same,normalized growth,"S. cerevisiae deletion strains, locus YMR058W, strain fet3, stronger effect = lower value",0.762 (active)
same,normalized growth,"S. cerevisiae deletion strains, locus YMR078C, strain ctf18, stronger effect = lower value",0.997
same,normalized growth,"S. cerevisiae deletion strains, locus YMR125W, strain sto1, stronger effect = lower value",1.01
same,normalized growth,"S. cerevisiae deletion strains, locus YMR129W, stronger effect = lower value",0.966
same,normalized growth,"S. cerevisiae deletion strains, locus YMR205C, strain PFK2, stronger effect = lower value",0.984
same,normalized growth,"S. cerevisiae deletion strains, locus YMR223W, strain ubp8, stronger effect = lower value",0.933
same,normalized growth,"S. cerevisiae deletion strains, locus YMR231W, strain pep5, stronger effect = lower value",0.995
same,normalized growth,"S. cerevisiae deletion strains, locus YMR307W, strain GAS1, stronger effect = lower value",0.998
same,normalized growth,"S. cerevisiae deletion strains, locus YNL067W, strain RPL9B, stronger effect = lower value",0.973
same,normalized growth,"S. cerevisiae deletion strains, locus YNL071W, strain lat1, stronger effect = lower value",1
same,normalized growth,"S. cerevisiae deletion strains, locus YNL153C, strain GIM3, stronger effect = lower value",0.954
same,normalized growth,"S. cerevisiae deletion strains, locus YNL183C, strain NPR1, stronger effect = lower value",0.908
same,normalized growth,"S. cerevisiae deletion strains, locus YNL209W, strain ssb2, stronger effect = lower value",0.981
same,normalized growth,"S. cerevisiae deletion strains, locus YNL233W, strain BNI4, stronger effect = lower value",0.98
same,normalized growth,"S. cerevisiae deletion strains, locus YNL248C, strain rpa49, stronger effect = lower value",0.961
same,normalized growth,"S. cerevisiae deletion strains, locus YNL250W, strain rad50, stronger effect = lower value",0.972
same,normalized growth,"S. cerevisiae deletion strains, locus YNL271C, strain bni1, stronger effect = lower value",0.965
same,normalized growth,"S. cerevisiae deletion strains, locus YNL298W, strain CLA4, stronger effect = lower value",0.985
same,normalized growth,"S. cerevisiae deletion strains, locus YNL307C, strain MCK1, stronger effect = lower value",1
same,normalized growth,"S. cerevisiae deletion strains, locus YNL322C, strain KRE1 (second series), stronger effect = lower value",0.979
same,normalized growth,"S. cerevisiae deletion strains, locus YNR049C, strain mso1, stronger effect = lower value",0.967
same,normalized growth,"S. cerevisiae deletion strains, locus YNR052C, strain pop2, stronger effect = lower value",0.984
same,normalized growth,"S. cerevisiae deletion strains, locus YOL006C, strain TOP1, stronger effect = lower value",1.07
same,normalized growth,"S. cerevisiae deletion strains, locus YOL012C, strain htz1",0.673
same,normalized growth,"S. cerevisiae deletion strains, locus YOL147C, strain pex11, stronger effect = lower value",1.01
same,normalized growth,"S. cerevisiae deletion strains, locus YOR001W, strain rrp6, stronger effect = lower value",0.973
same,normalized growth,"S. cerevisiae deletion strains, locus YOR061W, strain CKA2, stronger effect = lower value",0.957
same,normalized growth,"S. cerevisiae deletion strains, locus YOR069W, strain VPS5, stronger effect = lower value",0.999
same,normalized growth,"S. cerevisiae deletion strains, locus YOR070C, strain gyp1, stronger effect = lower value",0.988
same,normalized growth,"S. cerevisiae deletion strains, locus YOR080W, strain dia2, stronger effect = lower value",0.991
same,normalized growth,"S. cerevisiae deletion strains, locus YOR083W, strain WHI5, stronger effect = lower value",0.98
same,normalized growth,"S. cerevisiae deletion strains, locus YOR106W, strain vam3, stronger effect = lower value",0.964
same,normalized growth,"S. cerevisiae deletion strains, locus YOR136W, strain idh2, stronger effect = lower value",1.01
same,normalized growth,"S. cerevisiae deletion strains, locus YOR144C, strain elg1, stronger effect = lower value",0.993
same,normalized growth,"S. cerevisiae deletion strains, locus YOR184W, strain ser1, stronger effect = lower value",0.965
same,normalized growth,"S. cerevisiae deletion strains, locus YOR231W, strain MKK1, stronger effect = lower value",0.965
same,normalized growth,"S. cerevisiae deletion strains, locus YOR265W, strain rbl2, stronger effect = lower value",0.987
same,normalized growth,"S. cerevisiae deletion strains, locus YOR270C, strain vph1, stronger effect = lower value",0.827
same,normalized growth,"S. cerevisiae deletion strains, locus YOR290C, strain snf2, stronger effect = lower value",0.929
same,normalized growth,"S. cerevisiae deletion strains, locus YOR316C, strain cot1, stronger effect = lower value",0.992
same,normalized growth,"S. cerevisiae deletion strains, locus YPL051W, strain arl3, stronger effect = lower value",0.953
same,normalized growth,"S. cerevisiae deletion strains, locus YPL078C, strain atp4, stronger effect = lower value",0.977
same,normalized growth,"S. cerevisiae deletion strains, locus YPL106C, strain sse1, stronger effect = lower value",0.974
same,normalized growth,"S. cerevisiae deletion strains, locus YPL240C, strain hsp82, stronger effect = lower value",0.983
same,normalized growth,"S. cerevisiae deletion strains, locus YPL241C, strain CIN2, stronger effect = lower value",0.99
same,normalized growth,"S. cerevisiae deletion strains, locus YPL256C, strain CLN2, stronger effect = lower value",1.03
same,normalized growth,"S. cerevisiae deletion strains, locus YPR119W, strain clb2, stronger effect = lower value",1
same,normalized growth,"S. cerevisiae deletion strains, locus YPR141C, strain kar3, stronger effect = lower value",0.979
same,normalized growth,"S. cerevisiae deletion strains, locus YPR163C, strain tif3, stronger effect = lower value",1.01
same,normalized growth,"S. cerevisiae deletion strains, locus YPR167C, strain met16, stronger effect = lower value",0.965
same,normalized growth,"S. cerevisiae deletion strains, strain wtn01, stronger effect = lower value",1
same,normalized growth,"S. cerevisiae strains, strain wild type, stronger effect = lower value",0.971

# Reference: PubChem BioAssay AID1159580 (chemical genetic matrix, 2015)
